# Laboratory results published in the antibiotic and cytotoxicity screens of Wong et al. (2023).
# About 3,300 (8.5%) of roughly 39,000 compounds were called active. Shown is part of a subset that was picked to be rich in actives.
# Test system: HepG2
# Assay: cytotoxicity call (relative viability < 0.9)
# Conditions: 10 µM
row,Compound,cytotoxicity call
1,Cc1ccc(S(=O)(=O)Nc2ccc3c(c2)C(=O)N([C@H](C)CO)C[C@@H](C)[C@H](CN(C)C(=O)Nc2ccc(C(F)(F)F)cc2)OCCCC[C@@H](C)O3)cc1,inactive
2,C[C@H](CO)N1C[C@H](C)[C@H](CN(C)S(=O)(=O)c2ccc(F)cc2)Oc2ccc(NC(=O)Nc3ccc(C(F)(F)F)cc3)cc2C1=O,inactive
3,Cc1ccc(S(=O)(=O)Nc2ccc3c(c2)C(=O)N([C@H](C)CO)C[C@H](C)[C@@H](CN(C)C(=O)Cc2ccccc2)OCCCC[C@H](C)O3)cc1,inactive
4,C[C@H]1CN([C@@H](C)CO)C(=O)Cc2cc(NC(=O)Nc3ccc(C(F)(F)F)cc3)ccc2O[C@H]1CN(C)Cc1ccccc1,active
5,Cc1noc(C)c1S(=O)(=O)Nc1cccc2c1O[C@@H](CN(C)Cc1ccccc1)[C@@H](C)CN([C@H](C)CO)C2=O,inactive
6,CCS(=O)(=O)NCC[C@H]1CC[C@H](NS(=O)(=O)c2ccccc2C)[C@@H](CO)O1,inactive
7,CCCCN(CCCC)CCCOC(=O)c1ccc(N)cc1.O=S(=O)(O)O,inactive
8,COc1cccc(C(=O)Nc2ccc3c(c2)C(=O)N(C)[C@@H]2CC[C@H](CC(=O)NCC(F)(F)F)O[C@@H]2CO3)c1,active
9,COc1cc(C(=O)OCCCN2CCN(CCCOC(=O)c3cc(OC)c(OC)c(OC)c3)CC2)cc(OC)c1OC,inactive
10,O=C(C[C@H]1CC[C@H]2[C@@H](COC[C@@H](O)CN2C(=O)c2cccnc2)O1)NCC1CC1,inactive
11,CN(C)S(=O)(=O)N1C[C@H]2C[C@H](C(=O)Nc3cccnc3)[C@@H](C1)O2,inactive
12,CO[C@@H]1CN(C)C(=O)c2ccc(NC(=O)Nc3ccccc3F)cc2OC[C@@H](C)N(Cc2ccccc2F)C[C@H]1C,inactive
13,Cc1noc(C)c1S(=O)(=O)Nc1ccc2c(c1)C(=O)N([C@H](C)CO)C[C@H](C)[C@@H](CN(C)CC1CCCCC1)OCCCC[C@H](C)O2,inactive
14,Cc1ccc(S(=O)(=O)Nc2ccc3c(c2)C(=O)N([C@H](C)CO)C[C@@H](C)[C@@H](CN(C)Cc2ccc4c(c2)OCO4)OCCCC[C@@H](C)O3)cc1,active
15,O=C(C[C@@H]1CC=CCC[C@H](Cc2ccc(F)cc2)C(=O)OC[C@H](Cc2c[nH]c3ccccc23)NC1=O)N[C@H](CO)Cc1ccccc1,active
16,C[C@@H]1CN([C@@H](C)CO)C(=O)c2cc(NC(=O)Nc3cccc4ccccc34)ccc2O[C@H]1CN(C)Cc1ccc(C(F)(F)F)cc1,active
17,Cc1noc(C)c1S(=O)(=O)Nc1ccc2c(c1)C(=O)N([C@H](C)CO)C[C@H](C)[C@@H](CN(C)C(=O)Nc1ccccc1)O2,inactive
18,COc1ccc(CN(C)C[C@H]2OCCCC[C@@H](C)Oc3ccc(NC(=O)Nc4ccc5c(c4)OCO5)cc3C(=O)N([C@@H](C)CO)C[C@@H]2C)cc1,inactive
19,CO[C@H](CN(C)S(=O)(=O)c1cn(C)cn1)[C@@H](C)CN(C(=O)Nc1ccc(C(F)(F)F)cc1)[C@@H](C)CO,inactive

row,Compound,cytotoxicity call
1,Oc1cc(O)cc(O)c1,inactive
2,COc1ccc(S(=O)(=O)Nc2ccc3c(c2)C(=O)N([C@@H](C)CO)C[C@@H](C)[C@H](CN(C)C(=O)c2ccccc2)OCCCC[C@H](C)O3)cc1,inactive
3,C[C@@H]1CCCCO[C@@H](CN(C)C(=O)NC2CCCCC2)[C@@H](C)CN([C@H](C)CO)C(=O)c2cc(NC(=O)c3ccncc3)ccc2O1,inactive
4,COc1ccc(CN(C)C[C@@H]2OCCCC[C@@H](C)Oc3ccc(NC(=O)Nc4ccc(OC)cc4)cc3C(=O)N([C@@H](C)CO)C[C@@H]2C)cc1,active
5,CN(C)CC#Cc1ccc([C@H]2[C@@H](CO)N3CCCCN(C(=O)CN(C)C)C[C@H]23)cc1,inactive
6,Cc1ccc(S(=O)(=O)N[C@@H](Cc2ccccc2)C(=O)NCCn2cc(CCC(=O)NO)nn2)cc1,active
7,CC(C)(Sc1cc(C(C)(C)C)c(O)c(C(C)(C)C)c1)Sc1cc(C(C)(C)C)c(O)c(C(C)(C)C)c1,inactive
8,O=C(C[C@H]1C[C@H]2c3cc(NC(=O)Nc4ccc(C(F)(F)F)cc4)ccc3O[C@H]2[C@@H](CO)O1)NCc1cc(F)ccc1F,inactive
9,COc1ccc(N(C(=O)CSc2ncccn2)[C@@H](C(=O)NCCc2ccccc2)c2cccs2)cc1Cl,inactive
10,C[C@H](CO)N1C[C@H](C)[C@H](CN(C)C(=O)CCC(F)(F)F)OCCCC[C@H](C)Oc2ccc(NC(=O)CCC(F)(F)F)cc2C1=O,inactive
11,O=C(Oc1ccc(C2CCCCC2)cc1)c1cccs1,inactive
12,C[C@H](CO)N1C[C@H](C)[C@@H](CN(C)C(=O)NC2CCCCC2)OCCCC[C@H](C)Oc2ccc(NS(=O)(=O)c3ccccc3)cc2C1=O,inactive
13,C[C@H]1CN([C@@H](C)CO)C(=O)c2cccc(NS(=O)(=O)c3cccs3)c2O[C@@H]1CN(C)C(=O)Nc1cccc2ccccc12,active
14,COc1ccc(S(=O)(=O)N(C)C[C@H]2OCCCC[C@H](C)Oc3ccc(NS(C)(=O)=O)cc3C(=O)N([C@H](C)CO)C[C@@H]2C)cc1,inactive
15,CC(C)(C)OC(=O)CC[C@]12N=C(c3ccc(OCCCO)cc3)O[C@H]1c1ccccc1N(Cc1ccccc1)C2=O,inactive
16,COc1ccc(S(=O)(=O)N(C)C[C@H]2Oc3ccc(NC(=O)Nc4cccc5ccccc45)cc3C(=O)N([C@H](C)CO)C[C@H]2C)cc1,inactive
17,C[C@@H]1CN([C@H](C)CO)S(=O)(=O)c2ccc(C#Cc3ccc(F)cc3)cc2O[C@@H]1CN(C)S(=O)(=O)c1ccc(F)cc1,inactive
18,C[C@@H]1CN([C@H](C)CO)C(=O)CCCn2cc(nn2)CO[C@@H]1CN(C)C(=O)Nc1ccc(N2CCCCC2)cc1,inactive
19,CC(C)NC(=O)Nc1ccc2c(c1)CC(=O)N([C@H](C)CO)C[C@H](C)[C@H](CN(C)Cc1ccc3c(c1)OCO3)O2,inactive
